# HT1080 IDH1KD tx: toxicity to HT-1080 IDH1 knockdown cells (counter line); HT-1080 IDH1 knockdown viability, ATP luminescence, 48 h; Potency, µM (titrated, usually from 46.1 µM), for the others: at the highest dose activity, negative = toxicity, hits mostly cytotoxic; actives 2% (n = 360,000);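 also: 0% = DMSO wells and -100% = cell-free medium wells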
#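 HT-1080-IDH1KD cells (IDH1 knocked down), 750/well in RPMI with 5% FBS, treated with compound 48 h at 37 degrees C. Viability by CellTiter-Glo luminescence, normalised to DMSO and no-cell wells; concentration-response curves classed.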
# DT40 TDP1 CPT: DT40-hTDP1 cell growth loss with CPT. chicken DT40 Tdp1-/-;hTDP1 cells + 20 nM CPT, ATP luminescence, 48 h. Potency, µM (series often up to 46.2 µM), for inactives: at the highest dose activity change, negative = growth inhibition, usual class: inhibitors. actives 12% (n = 420,000); also: nearly all actives have a fitted effect of over 55% in size
#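 Chicken DT40 Tdp1-/- cells complemented with human TDP1, 400 cells/well, exposed to compounds plus 20 nM camptothecin for at least 48 h at 37 C; viability read as ATP content by CellTiter-Glo luminescence.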
# DT40 TDP1 no CPT: qHTS for Inhibitors of human tyrosyl-DNA phosphodiesterase 1 (TDP1): qHTS in cells in absence of CPT | DT40 Tdp1-/- hTDP1 cells, no CPT, ATP luminescence, 48 h | Potency, µM (doses to about 46.2 µM), without a hit: at the top dose activity change, negative = growth inhibition, hits mostly inhibitors | actives 15% (n = 420,000) | AID 686978, 2013; also: nearly all actives have a fitted effect of over 55% in size
#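 Growth kinetics read by CellTiter-Glo luminescence after ≥48 hr at 37 °C. Cells: DT40 Tdp1-/- stably carrying human TDP1, 400 per well, compound exposure in the absence of CPT (DMSO vehicle).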
# KB-3-1 tox: kills parental KB-3-1 adenocarcinoma cells; Potency, µM (highest dose often 46.1 µM), most hits filed as cytotoxic; actives 1.4% (n = 400,000); KB-3-1 viability, CellTiter-Glo ATP luminescence, 72 h; also: nearly all actives have a fitted effect of over 60% in size
#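 KB-3-1 cells, DMEM (no phenol red) + 10% FBS; compound by pin transfer, 72 h, 37 °C. Readout: CellTiter-Glo luminescence after 10 min. Data normalized, curve-fitted.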
# KB-V1 cytotox: kills drug-selected multidrug resistant KB-V1 cells | KB-V1 MDR cells viability, CellTiter-Glo, 72 h | Potency, µM (titrated, usually from 46.1 µM), most hits filed as cytotoxic | actives 3.4% (n = 400,000); also: nearly all actives have a fitted effect of over 60% in size
#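 KB-V1, DMEM (no phenol red) + 10% FBS; cpd pin-transferred, titration series; 72 h, 37 degrees C; CellTiter-Glo, luminescence. Data normalized, curve-fit.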
# HT1080-NT tox: kills 2HG-producing HT-1080-NT fibrosarcoma cells; HT-1080-NT fibrosarcoma viability, CellTiter-Glo ATP luminescence, 48 h; Potency, µM (top dose mostly 46.1 µM), without a hit: top-dose activity, negative = less viability, usual class: cytotoxic; actives 1.6% (n = 360,000); AID 686970;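 also: NT is the 2HG producing partner of a matched IDH1 knockdown line; 0% = DMSO-treated cells and -100% = media-only wells without cells; nearly all actives have a fitted effect of over 55% in size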
#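 Viability of the 2HG-overproducing fibrosarcoma line after 48 hours of compound exposure at 37 degrees C was determined by luminescence with CellTiter-Glo, and concentration-effect curves were then fitted and categorized.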
# The depositor's hits bear a star; i = inactive; ? = inconclusive; . = not tested or not shown; ! = not confirmed by another sample. Only some compounds are listed: those with a hit (about 19% of all), similar ones and a draw of the others. Calls follow the shape of the dose curve; as a rule, active = well fitted curve in the direction sought with a large enough effect; inconclusive = small, poorly fitted or top-dose-only effect, or another doubt; inactive = no such curve, though single readings can be large; an effect the other way counts as inactive or inconclusive. Unless noted, % is scaled to controls: 0 for no effect and ±100 for the full control effect; potency is read from the fitted curve at half-maximal effect.
SMILES,HT1080 IDH1KD tx,DT40 TDP1 CPT,DT40 TDP1 no CPT,KB-3-1 tox,KB-V1 cytotox,HT1080-NT tox
COc1ccccc1-c1cnn2c(NCc3ccccc3)cc(C)nc12,7.6%,?,?,i,i,-1.2%
Cc1c(C=O)c2ccccn2c1C(=O)c1cccs1,-21.1%,?,?,?,?,-11.0%
CCCc1nc(NCc2ccccn2)c2nnn(Cc3ccccc3F)c2n1,2.1%,?,?,?,2.91µM*,4.5%
CCOC(=O)N1CCN(c2cc(=O)n(Cc3ccc(F)cc3)c(=O)[nH]2)CC1,5.2%,-5.1%,-0.1%,i,i,3.8%
CCOC(=O)c1c(NC(=O)COC(=O)c2cccc([N+](=O)[O-])c2)sc(C(=O)N(C)C)c1C,3.4%,-3.9%,-1.3%,i,i,3.2%
Cc1cc(C)c2c(c1)c1nnc(SCCN3CCCCC3)nc1n2C,-12.5%,?,20.6µM*,i,i,-5.9%
CCCOC(=O)c1ccc(N)cc1,.,2.2%,-11.8%,.,.,.
Cc1ccc(-c2cc(C(=O)N3CCCCC3)c3ccccc3n2)cc1C,-21.3%,16.4µM*,23.1µM*,i,i,-16.0%
COc1ccc([C@H]2C[C@H](n3cc(-c4ccc(F)cc4)nn3)[C@@H](O)CN2CC2CCCCC2)cc1,-21.7%,?,?,?,i,?
N#Cc1ccccc1NC(=O)CSc1nnc(-c2ccccc2)n1-c1ccccc1,-9.4%,23.1µM*,?,?,14.6µM*,-1.5%
Cc1cc(O)cc2c1C1CCC3(C)C(=O)CCC3C1C=C2 (configuration not stated),?,?,?,i,?,-4.2%
COc1ccc(N2CCN(c3ncnc4c3[nH]c3ccccc34)CC2)cc1,-12.1%,3.66µM*,2.31µM*,i,i,-9.5%
CCOC(=O)c1cc(-c2ccc(F)cc2)n(CCC(=O)NC2CCC(C)CC2)c1C (configuration not stated),.,?,16.4µM*,?,i,.
CN1c2ccccc2C(C)(C)C12CC(CCl)=NO2 (configuration not stated),9.1%,16.4µM*,20.6µM*,i,i,1.3%
COc1ccc(NS(=O)(=O)c2ccc3nc(COc4ccc5ccccc5c4)[nH]c3c2)cc1,?,18.4µM*,?,?,i,?
COc1ccc(S(=O)(=O)Nc2ccc3c(c2)CCCN3S(=O)(=O)c2ccc(C)cc2)cc1F,.,?,20.6µM*,i,i,.
COc1cc(NC(=O)COc2ccc(Cl)cc2)ccc1NC(=O)C(C)C,-2.9%,?,?,i,i,-1.7%
S=C1NCCc2ccc(Cl)cc2C1c1ccccc1Cl (configuration not stated),-25.9%,?,?,i,i,-16.4%
CCCCOc1ccc(S(=O)(=O)N2CCN(c3ccccc3OCC)CC2)cc1,.,-25.6%,?,?,i,.
Cc1cc(S(=O)(=O)N2CCN(c3ccccc3C)CC2)ccc1F,-24.4%,3.1%,?,i,i,-6.3%
CCOC(=O)[C@]12CCC=C1N(Cc1cccc3ccccc13)C(=O)[C@H](CC(=O)NCc1cccc3ccccc13)C2,0.0%,?,?,i,?,-4.8%
Cc1ccc(NC(=O)c2n[nH]c(=O)c3ccccc23)cc1S(=O)(=O)N1CCOCC1,12.6%,?,?,i,i,9.2%
COc1ccccc1/C=C/C(=O)NC(=S)NC(C)C,14.2%,?,16.4µM*,?,?,9.6%
Cc1ccccc1N(C(=O)c1cccs1)c1nc2ccccc2s1,-6.2%,23.1µM*,18.4µM*,i,i,-6.2%
COc1ccc(C(=O)Nc2nc(-c3nnn(-c4cc(OC)ccc4OC)c3C)ns2)cc1,.,16.4µM*,16.4µM*,i,i,.
SMILES,HT1080 IDH1KD tx,DT40 TDP1 CPT,DT40 TDP1 no CPT,KB-3-1 tox,KB-V1 cytotox,HT1080-NT tox
CCCOc1ccc(CCc2n[nH]c(=S)n2-c2ccccc2)cc1,-19.1%,?,16.4µM*,i,i,-3.2%
CC#CCOCC1CNC(=O)O1 (configuration not stated),0.7%,-7.7%,-3.4%,i,i,4.1%
O=C(NC(NC(=S)Nc1ccc(Cl)cc1)C(Cl)(Cl)Cl)c1ccco1 (configuration not stated),?,?,?,i,?,?
CC(=O)Nc1cccc(-c2nc3ccccc3o2)c1,11.1%,-11.0%,?,i,i,8.4%
Cn1c2c(c(=O)n(C)c1=O)C(c1ccc(Br)cc1)Nc1ccccc1O2 (configuration not stated),-18.7%,-10.4%,?,?,?,-0.6%
Cc1ccccc1CN1C(=O)C(O)(CC(=O)c2ccccc2)c2cc(Cl)ccc21 (configuration not stated),.,-101.7%,?,.,.,.
COc1cc(/C=C2\CCC(C)C3=C(c4cc(OC)c(OC)c(OC)c4)C(C#N)=C(N)OC32)cc(OC)c1OC (configuration not stated),?,2.59µM*,3.66µM*,?,i,-19.2%
CCOc1ccc(N(CC(=O)Nc2ccc(C)c(C)c2)S(=O)(=O)c2c(C)noc2C)cc1,.,9.2µM*,10.3µM*,?,?,.
Cc1ccc(NC(=S)NC2CCSc3ccccc32)cc1C (configuration not stated),-9.9%,16.4µM*,?,?,i,-19.1%
COC(=O)c1ccc2nc(-c3ccco3)c(Cc3ccccc3C(F)(F)F)n2c1,-27.5%,?,?,i,i,2.5%
O=C(C1CCN(S(=O)(=O)c2ccc(Cl)cc2)CC1)N1CCCC1,8.3%,1.1%,?,i,i,3.2%
O=C(N/N=C\c1ccc([N+](=O)[O-])o1)C1COc2ccccc2O1 (configuration not stated),20.6µM*,7.31µM*,6.51µM*,?,i,?
